Results as given in PubChem BioAssay AID1663 (Broad Institute, 2009).
The campaign covered roughly 300,000 compounds. About 660 (0.22%) were called active. The list comes from a sample in which actives are over-represented; it also holds similar structures and randomly drawn compounds. Values without a mark were called inactive.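 The calls were made as follows: active = mean replicate score, as percent of positive control, at or above 50; inconclusive = mean below 50 but at least one replicate at or above 50; inactive = mean and every replicate below 50.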

Assay: blockers of SFLLRN-triggered platelet ATP release – cell-based, MLPCN, human platelets, primary screen (AID 1663)
Details: human platelet-rich plasma, SFLLRN dense granule ATP release, luminescence; stronger effect = higher value;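 compounds screened at 7.5 µM in platelet-rich plasma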

SMILES | inhibition
CCN(CC)S(=O)(=O)c1ccc(-c2cn3ccc(C)cc3n2)cc1 | 5.08%
CCOc1ccc(S(=O)(=O)Nc2cccc(C(=O)NCC3(N4CCCCC4)CCCCC3)c2)cc1 | 5.48%
O=C(NCC1(N2CCCCC2)CCCCC1)c1ccc(NS(=O)(=O)c2ccc(F)cc2)cc1 | 52.6% (active)
COc1cccc(C(=O)c2cc3ccc(O)cc3oc2=O)c1 | 69.5% (active)
O=C(CCn1nnnc1CN1CCOCC1)N1CCC(c2ccccc2Cl)C1 (configuration not stated) | 2.44%
O=C1/C(=C/c2ccc(F)cc2)SC(=S)N1NS(=O)(=O)c1ccccc1 | -3.17%
C/C(=N\N=C(N)N)c1ccc(Cl)cc1 | -7.88%
OCCC1CN(Cc2cccc(OC3CCCC3)c2)CCN1Cc1ccsc1 (configuration not stated) | -11.2%
CCOC(=O)C1C(c2ccc(O)cc2)NC(=O)NC1(O)C(F)(F)F (configuration not stated) | -5.44%
COc1ccc(C(=O)NC2CC2)cc1OC1CCN(C/C=C/c2ccccc2)CC1 | -4.81%
O=C(Nc1ccn(Cc2ccccc2)n1)c1n[nH]c([N+](=O)[O-])c1Cl | 0.241%
CCOc1ccc(/C(O)=C2\C(=O)C(=O)N(c3ccc(OC)cc3)C2c2ccccc2[N+](=O)[O-])cc1 (configuration not stated) | 14.9%
COc1ccc(-c2cn3ccsc3n2)cc1 | 16.7%
C=CCN(C(=O)Nc1ccc2c(c1)nc(C)n2C)c1ccccc1 | 3.61%
CCOC(=O)/C=C/c1ccc(C(F)(F)F)cc1S(=O)(=O)NC(C)(C)C | 0.739%
C=CCn1c(C)cc(C2=NNC(=NCC)SC2)c1C | 50.4% (active)
O=C(Nc1cccc(-c2cscn2)c1)C1CCN(Cc2ccsc2)CC1 | -6.81%
Cc1ccc(NC(=O)CSCC(=O)Nc2sccc2C#N)cc1 | -1.59%
CCOC(=O)N1CCN(C(=O)c2ccc3c(=O)n(CCc4ccc(OC)c(OC)c4)c(=O)[nH]c3c2)CC1 | -6.61%
O=C(NCc1ccccc1)C1CCN(C(=O)Cc2ccccc2)CC1 | -35.6%
CNC(=O)C1CC(=O)N(Cc2ccc3c(c2)OCO3)C(=Nc2ccc(F)cc2)S1 (configuration not stated) | -5.44%

SMILES | inhibition
O=C(C[n+]1ccccc1)N/N=C/c1ccc(O)cc1 | 2.83%
CNC(=S)N1CCC(NC(=O)C(Cc2ccc(F)cc2)NC(C)=O)CC1 (configuration not stated) | 0.885%
COc1ccc(C(=O)COC(=O)c2ccc3ccccc3n2)cc1 | -2.98%
OC(c1nc2ccccc2[nH]1)C(O)C(O)C(O)c1nc2ccccc2[nH]1 (configuration not stated) | -3.4%
CCOC(=O)/C(N=Nc1cc(C(=O)O)cc(C(=O)O)c1)=C(\O)CCl | 10.2%
COc1ccc(C(=O)Nc2cccc(NC(=O)c3ccc(OC)cc3OC)n2)c(OC)c1 | 10.1%
CC1CCC2(CC1)NC(=O)N(Cc1nnc(-c3cccs3)o1)C2=O (configuration not stated) | 3.04%
CC(C)Oc1ccc(CCc2n[nH]c(=S)n2Cc2ccccc2)cc1 | -6.11%
CCc1ccc(-c2nc(SCC(=O)NC3CCCC3)n[nH]2)cc1 | -5.4%
Cc1cnc(NC(=O)c2ccccn2)s1 | 52.7% (active)
O=C(Nc1ccc(S(=O)(=O)NCC2CCCO2)cc1)c1ccc(F)cc1 (configuration not stated) | -4.99%
COc1ccc(C2CC(=O)Nc3sc(=N)c4c(N)c(C#N)c(N)nc4c32)cc1OC (configuration not stated) | 92.7% (active)
COC(=O)c1c(NC(=O)c2ccccc2F)sc2c1C(C(=O)OC)CC2 (configuration not stated) | 2.31%
Cc1c(C(=O)NCCN2CCOCC2)sc2nc(-c3ccc(F)cc3)cn12 | 10.4%
COc1cc2c(cc1OC)CN(CC(=O)Nc1ccc(F)cc1)CC2 | 7.57%
Cc1nn(C)c(Cl)c1CN1CCC(Oc2ccc(C(=O)N3CCCC3)cc2)CC1 | 0.366%
CC(=O)CCS(=O)(=O)c1ccc(C)c(C)c1 | 3.49%
Cc1cccnc1CCNC(=O)C1CCC(=O)N(Cc2cccc(F)c2)C1 (configuration not stated) | -10.1%
Cc1ccc(NS(=O)(=O)c2ccc(C(=O)NCCCN3CCOCC3)cc2)cc1 | -3.44%
CN=C1S/C(=C\c2c(OC)cc(OC)cc2OC)C(=O)N1C | 10.3%
O=C1NNC(c2ccccc2)=N/C1=C\c1ccc(Cl)cc1 | -15.9%

SMILES | inhibition
COc1ccc(C(=O)Nc2ccccc2C(=O)N/N=C/c2ccccc2OC)cc1 | 73.7% (active)
Cc1nc2cc(NC(=O)NC3CC3)ccc2n1C | -7.31%
COC(=O)/C=C\C(=O)Nc1cccc([N+](=O)[O-])c1 | 73% (active)
COc1ccc(NC(=O)/C(Cl)=C(/Cl)S(=O)Cc2ccc(C)cc2)cn1 (configuration not stated) | 59% (active)
Cc1nc2cc(NC(=O)Nc3cccc(F)c3)ccc2n1C | 56.5% (active)
COc1ccc(/C=N/NC(=O)c2ccccc2)cc1OS(=O)(=O)c1ccccc1 | 2.24%
Cc1nc(CC(=O)NNS(=O)(=O)c2ccc(F)c(Cl)c2)cs1 | 12.2%
Nc1nonc1-n1nnc(C(=O)N/N=C/c2ccc(Cl)cc2)c1-c1ccc2c(c1)OCO2 | 2.68%
CCN1C(=NCc2ccc(OC)cc2)N[C@@H](CCc2ccccc2)[C@H](C(=O)NCc2ccc(OC)cc2)[C@H]1C | 9.74%
Cc1ccnc(NC(=O)c2ccoc2C)c1 | 50.8% (active)
COc1cc2ccccc2cc1C(=O)Nc1nc(C)c(C(C)=O)s1 | -6.84%
NNC(=O)CNC(c1ccccc1)c1cc(Cl)ccc1NC(=O)c1ccccc1 (configuration not stated) | 2.02%
Cc1ccc(C)c(OCCC(=O)OCC(=O)N2CCN(c3ccccc3)CC2)c1 | -18.4%
CCOC(=O)c1ccc(NC(=O)Cn2cnc3cc(C)c(C)cc32)cc1 | 9.16%
COC(=O)c1sc(NC(=O)c2ccc(OC)cc2OC)nc1C | 57.3% (active)
COc1ccccc1C(=O)COC(=O)CNS(=O)(=O)c1ccc(NC(C)=O)cc1 | 6.24%
CC(=O)Nc1ccc(C(=O)/C=C/c2ccc[nH]2)cc1 | -21.1%
CC(=O)c1nnn(-c2ccc(Cl)cc2C#N)c1C | -27.7%
CSCCC(NC(=O)COc1ccccc1)C(=O)OCCOc1ccc(F)cc1 (configuration not stated) | -11.3%
Cc1cc(C)cc(OCC(=O)O/N=C(\N)Cc2ccc([N+](=O)[O-])cc2)c1 | 1.64%
